# Compound activity: PubChem BioAssay, National Center for Advancing Translational Sciences (NCATS)
# Compounds with a hit are over-represented: about 21% of the library has one in this group of screens.
# CHX counter = Cycloheximide Counterscreen for Small Molecule Inhibitors of Shiga Toxin. cell reporter, cycloheximide protein synthesis inhibition counterscreen. max response, %. 300,000 compounds, 12% hits; in the data active = max response mostly above about 13%, no sharp cut-off; inactive = mostly below about 14%; also: read at 38.3 µM for the half of the compounds with a filed dose; 0% is about no effect
# Pf growth 96h = Primary qHTS for delayed death inhibitors of the malarial parasite plastid, 96 hour incubation | Potency, µM (highest dose often 28.7 µM), for inactives: top-dose activity change, negative = inhibition, usual class: inhibitors | P. falciparum luciferase reporter growth, 96 h | 320,000 compounds, 6.9% hits | AID 504834, 2011; active = well fitted inhibition curve with a large enough effect; inconclusive = small, poorly fitted or top-dose-only effect, or another doubt; inactive = no such curve, though single readings can be large or run the other way; also: potency is read from the fitted curve at half-maximal effect; % is scaled to controls: 0 for no effect and ±100 for the full control effect
#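 Luminescence readout: decreased luciferase signal marks inhibited growth of reporter-expressing P. falciparum in infected red cells (2% hematocrit, 0.05% parasitemia final), exposed to compound two generations (96 h, 37 C, 5% CO2).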
# Shiga toxin inh = A qHTS for Small Molecule Inhibitors of Shiga Toxin; Vero cells, Shiga toxin protein synthesis inhibition reporter; inhibition, % at 38.7 µM; 290,000 compounds, 9.2% hits; in the data active = inhibition mostly above about 28%, no sharp cut-off; inactive = mostly below about 43%; also: 0% is about no effect
# Pf growth 48h = Primary qHTS for delayed death inhibitors of the malarial parasite plastid, 48 hour incubation; P. falciparum luciferase growth in erythrocytes, 48 h; Potency, µM (titrated, usually from 28.7 µM), for inactives: top-dose activity change, negative = inhibition, actives largely listed as inhibitors; 310,000 compounds, 5.9% hits; AID 504832, 2011; active = well fitted inhibition curve with a large enough effect; inconclusive = small, poorly fitted or top-dose-only effect, or another doubt; inactive = no such curve, though single readings can be large or run the other way; also: potency is read from the fitted curve at half-maximal effect; % is scaled to controls: 0 for no effect and ±100 for the full control effect
#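 Parasite viability was followed by luminescence of a genomically integrated firefly luciferase. Cultures held 0.1% parasitemia at 2% hematocrit (final), incubated under 5% CO2 at 37 C.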
# NS1 inh = qHTS Assay for Inhibitors of Influenza NS1 Protein Function; 270,000 compounds, 0.4% hits; AID 2326, 2010; Potency, µM (series often up to 46.1 µM), for the others: at the top dose activity, positive = more growth; also: potency is read from the fitted curve at half-maximal effect; actives are rising curves; nearly all actives have a fitted effect of over 50% in size
#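 Recovery from NS1-induced slow growth read by OD600 in budding yeast switched to galactose assay medium (pH 6.0, -URA) at 1:100 dilution. Compound 23 nl per well; the matching strain lacking NS1 serves as control.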
# SARS PLpro yeast = qHTS of Yeast-based Assay for SARS-CoV PLP. S. cerevisiae expressing SARS-CoV PLpro, growth rescue. Potency, µM (highest dose often 32.9 µM), without a hit: at the top dose activity, positive = growth rescue, actives largely listed as activators. 330,000 compounds, 0.19% hits. AID 485353, 2010; also: potency is read from the fitted curve at half-maximal effect; 0% is about no effect; nearly all actives have a fitted effect of over 55% in size
# An asterisk follows results filed as active; ? = inconclusive; nt = not tested or not shown; [ ] = dose if it differs, or a comment. Unless noted, calls follow the shape of the full dose curve.
SMILES,CHX counter,Pf growth 96h,Shiga toxin inh,Pf growth 48h,NS1 inh,SARS PLpro yeast
O=C(c1cc(-c2ccccc2Cl)on1)N1CCN(C(=O)c2ccco2)CC1,-3,-17%,-11,18%,-17%,-6%
CC(=O)OCC(=O)[C@@]1(O)CC[C@H]2[C@@H]3C[C@H](C)C4=CC(=O)C=C[C@]4(C)[C@H]3[C@@H](O)C[C@@]21C,1,22%,-6,0%,-11%,4%
COC(=O)[C@]1(C)N[C@H](c2ccc(SC3CCCCC3)cc2)[C@@H]2C(=O)N(C)C(=O)[C@@H]21,nt,?,nt,?,nt,3%
COC(=O)c1sccc1NC(=O)Nc1cccc([N+](=O)[O-])c1,2,?,-3,26%,-14%,11%
COc1ccc(C(C)=O)cc1CC(C(=O)c1ccc(C)c(C)c1)N(C)C (stereo not drawn),-1,-13%,15,-29%,4%,-19%
CC(=O)c1cccc(CN2CCN(C(C)C)C(CCO)C2)c1 (stereo not drawn),-3,?,-3,11%,4%,1%
CC1CCCC(NC(=O)CNC(=S)N(Cc2ccccc2)Cc2cccs2)C1C (stereo not drawn),6,?,-16,?,nt,-7%
COc1ccc(N2CCN(Cc3cc4c(cc3O)CCC4)CC2)cc1,-4,nt,-22,1.7µM*,8%,-1%
Cc1ccc2c(c1)c(C)c(C)n2CC(O)CN1CCOCC1 (stereo not drawn),-4,36%,-3,12µM*,5%,-12%
COc1ccc(CCC(=O)NCC2CCCCC2)cc1OC,11,40%,19,16%,-16%,0%
O=C(COC(=O)C1CCCCC1)Nc1cccc(Br)c1,nt,?,nt,-15%,nt,-8%
COc1ccc(CNC(=O)/C=C/c2ccc(S(=O)(=O)NCc3ccco3)cc2)cc1OC,1,?,-3,?,0%,-3%
COc1ccc(CN(C(=O)/C=C/c2ccco2)C2CCS(=O)(=O)C2)cc1OC (stereo not drawn),-4,37%,-4,12%,7%,-11%
C=C[C@@H]1c2ccccc2N(S(=O)(=O)c2ccc(C)cc2)[C@H](c2ccc(C(F)(F)F)cc2)C1(C#N)C#N,nt,?,nt,?,nt,0%
C=CCN1C(=O)c2ccc(C(=O)N(C)CC(=O)Nc3ccccc3Br)cc2C1=O,-2,1%,-7,2%,5%,5%
CCOC(=O)c1[nH]c2ccc(OC)cc2c1NC(C)=O,-5,23%,-19,nt,4%,11%
COc1ccc(O)c(/C=N/NC(=O)c2ccc(OCc3cccc(Br)c3)cc2)c1,6,11%,7,1.7µM*,2%,-4%
Cc1cc(C)n(-c2ccc(S(=O)(=O)N3CCCC3)cc2[N+](=O)[O-])n1,2,-16%,11,-21%,4%,1%
Cn1c(SCC(=O)NC2CCCC2)nc2cccnc21,-3,0%,-13,-11%,-5%,-3%
COC(=O)CSc1nnc(-c2ccoc2C)n1-c1ccc(OC)cc1,-3,?,-7,6%,-56%,-7%
Cc1cccc(NC(=O)C2CCCN2S(=O)(=O)c2ccc3c(c2)n(C)c(=O)c(=O)n3C)c1 (stereo not drawn),-4,8.3µM*,-4,2%,-2%,-2%
O=C(COc1ccccc1Cl)Nc1ccc(-c2nc3ccccc3s2)cc1,38*,nt,31,nt,nt,nt
COc1ccc(CCC(=O)Nc2cnc3ccccc3c2)cc1,32*,?,79*,?,5%,7%
Cc1ccccc1-c1nc(CN(Cc2c(C)nn(C)c2C)C2CC2)c(C)o1,2,37%,-15,12µM*,-2%,0%
CC(C)Cc1nc2oc3c(NCc4cccnc4)ncnc3c2c2c1CCC2,-2,?,-19,?,3%,-5%
SMILES,CHX counter,Pf growth 96h,Shiga toxin inh,Pf growth 48h,NS1 inh,SARS PLpro yeast
COc1cc(OC)cc(C(=O)Nc2nc3ccc(S(C)(=O)=O)cc3s2)c1,17,118%,52*,105%,nt,-4%
CCOc1cc(NC(=S)Nc2ccccc2)c(OCC)cc1NC(=O)c1ccc(OC)cc1,21*,?,10,12µM*,?,-11%
Nc1ccc(-c2cnc(-c3ccc(N)cc3)nc2)cc1,51*,22%,33,65%,1%,6%
COC(=O)C1=C(C)N(C)C(C)=C(C(=O)OC)C1c1ccccc1C,-4,-3%,-14,?,-4%,-5%
COC(=O)[C@@]12CCCN1[C@H](c1ccc(-c3ccc(OC)cc3)c(OC)c1)[C@H]1C(=O)N(C)C(=O)[C@H]12,nt,?,nt,8.3µM*,nt,-1%
O=C(CCNc1cc(Cl)cc(Cl)c1)c1cccs1,18*,111%,43,19%,-77%,-27%
Cc1onc(-c2c(Cl)cccc2Cl)c1C(=O)c1c[nH]c(C(=O)NCC2CCCO2)c1 (stereo not drawn),0,?,26,10µM*,nt,-3%
C=CCc1c(C)nc2c(OC)cccc2c1Cl,14*,?,34,9%,-8%,-1%
COc1ccccc1C(=O)NNc1ncc(C)s1,-2,?,-4,12%,28%,7%
COc1ccc(NC(=O)c2ccc(Br)o2)c([N+](=O)[O-])c1,19*,1%,41,101%,3%,-2%
CCOc1cc(/C=C/c2nc3ccccc3c(=O)[nH]2)ccc1O,45*,-2%,50*,nt,4%,-3%
O=C(Nc1ccc2c(c1)CCC2)c1ncoc1-c1ccccc1F,27*,14%,79,39%,2%,1%
Cc1ccc(N(CC(=O)NCC2CCCO2)C(=O)CCC(=O)Nc2ccccn2)cc1 (stereo not drawn),-7,0.59µM*,11,-7%,nt,1%
CCCCn1nc(C(=O)N(C)C2CCCCC2)c2ccccc2c1=O,nt,?,nt,?,nt,3%
CC(=O)N1CCN(C(=O)c2cccc(NS(=O)(=O)c3ccc(Br)cc3)c2)CC1,nt,25%,nt,?,nt,-2%
Cc1nnc(N/N=C\c2ccc(-c3ccccc3[N+](=O)[O-])o2)n1N,9,?,15,-8%,-41%,-1%
CC(=O)Nc1ccc(/C=C/c2noc(-c3ccccc3O)n2)cc1,21,109%,54*,91%,-4%,-1%
Cc1ccc(NC(=O)c2ncc(Cl)c(Cl)c2Cl)cc1C,40*,125%,61,283%,3%,0%
CN(C)Cc1c(-c2ccc(Cl)cc2)nc2ccccn12,45*,8%,126*,36%,3%,-1%
CC(C)CC(=O)Nc1ccccc1Oc1ccccc1,1,20%,-2,nt,7%,6%
O=C(/C=C/c1cccc(Cl)c1)N1CCC(Cc2ccccc2)CC1,12*,-10%,54*,33%,-33%,-22%
CC(=O)c1sc2nc(=O)c(C)nn2c1C,-4,3.7µM*,2,13%,1%,6%
